According to the supplement of paper PMC11732987, “Enantioselective OTUD7B fragment discovery through chemoproteomics screening and high-throughput optimisation” (Communications Chemistry, 2025):

Experiments:
Assay in all cases: log2 ratio of Biotin-Ahx-Ub-VS probe labelling (fragment/DMSO); higher = less target engagement (more negative = stronger competition), active = hit call of the paper (q ≤ 0.05, log2 ratio ≤ -1)
Conditions in all cases: compound concentration: 200 uM; treatment time: 3 h
[1] = molecular target: T1, ALG13 (UniProt Q9NP73)
T1 sequence (whole entry): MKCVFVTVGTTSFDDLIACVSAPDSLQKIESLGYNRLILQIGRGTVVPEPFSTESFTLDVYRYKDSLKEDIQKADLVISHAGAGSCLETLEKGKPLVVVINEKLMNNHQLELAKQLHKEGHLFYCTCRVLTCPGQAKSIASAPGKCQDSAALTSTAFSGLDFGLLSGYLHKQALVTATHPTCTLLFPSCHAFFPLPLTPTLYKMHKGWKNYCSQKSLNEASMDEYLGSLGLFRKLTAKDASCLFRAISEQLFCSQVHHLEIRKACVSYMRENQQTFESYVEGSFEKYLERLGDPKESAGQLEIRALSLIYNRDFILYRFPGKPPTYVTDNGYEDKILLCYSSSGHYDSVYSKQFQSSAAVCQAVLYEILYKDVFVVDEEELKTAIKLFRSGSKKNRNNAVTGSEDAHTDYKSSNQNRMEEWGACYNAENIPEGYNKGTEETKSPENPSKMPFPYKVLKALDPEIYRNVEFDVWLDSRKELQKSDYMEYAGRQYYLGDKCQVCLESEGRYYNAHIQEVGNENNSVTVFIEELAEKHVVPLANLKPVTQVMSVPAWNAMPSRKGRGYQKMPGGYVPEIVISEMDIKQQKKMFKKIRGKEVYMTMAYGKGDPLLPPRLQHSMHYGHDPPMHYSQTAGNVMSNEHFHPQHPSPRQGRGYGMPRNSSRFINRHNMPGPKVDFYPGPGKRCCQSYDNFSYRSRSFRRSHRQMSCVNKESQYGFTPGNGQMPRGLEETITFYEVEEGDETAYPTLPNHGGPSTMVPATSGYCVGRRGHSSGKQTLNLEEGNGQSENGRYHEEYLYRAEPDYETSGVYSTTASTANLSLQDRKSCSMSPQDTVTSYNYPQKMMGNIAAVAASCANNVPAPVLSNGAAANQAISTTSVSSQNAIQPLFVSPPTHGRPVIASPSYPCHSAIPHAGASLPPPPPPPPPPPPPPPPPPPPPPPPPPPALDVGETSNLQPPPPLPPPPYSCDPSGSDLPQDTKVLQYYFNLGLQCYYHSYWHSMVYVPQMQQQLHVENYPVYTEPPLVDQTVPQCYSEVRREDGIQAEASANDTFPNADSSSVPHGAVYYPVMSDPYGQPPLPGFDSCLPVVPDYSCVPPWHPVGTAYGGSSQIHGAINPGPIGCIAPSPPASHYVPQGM
Outline: (§1)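 Global-median-normalised Spectronaut label-free quantities were compared by unpaired t-test, and values are average log2 ratios of fragment over vehicle. Only proteins with ≥2 unique peptides were used. HEK293T lysate (495 µg per sample) was treated in triplicate with fragment at 200 µM or vehicle for 3 h and then with Biotin-Ahx-Ub-VS at 0.5 µM final for 1 h. Labelled DUBs were then NeutrAvidin-enriched, digested with LysC and trypsin, and run by diaPASEF LC-MS/MS.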

[2] = molecular target: ATXN3 (UniProt P54252)
Outline: as §1

[3] = molecular target: T2, BAP1 (UniProt Q92560)
T2 sequence (whole entry): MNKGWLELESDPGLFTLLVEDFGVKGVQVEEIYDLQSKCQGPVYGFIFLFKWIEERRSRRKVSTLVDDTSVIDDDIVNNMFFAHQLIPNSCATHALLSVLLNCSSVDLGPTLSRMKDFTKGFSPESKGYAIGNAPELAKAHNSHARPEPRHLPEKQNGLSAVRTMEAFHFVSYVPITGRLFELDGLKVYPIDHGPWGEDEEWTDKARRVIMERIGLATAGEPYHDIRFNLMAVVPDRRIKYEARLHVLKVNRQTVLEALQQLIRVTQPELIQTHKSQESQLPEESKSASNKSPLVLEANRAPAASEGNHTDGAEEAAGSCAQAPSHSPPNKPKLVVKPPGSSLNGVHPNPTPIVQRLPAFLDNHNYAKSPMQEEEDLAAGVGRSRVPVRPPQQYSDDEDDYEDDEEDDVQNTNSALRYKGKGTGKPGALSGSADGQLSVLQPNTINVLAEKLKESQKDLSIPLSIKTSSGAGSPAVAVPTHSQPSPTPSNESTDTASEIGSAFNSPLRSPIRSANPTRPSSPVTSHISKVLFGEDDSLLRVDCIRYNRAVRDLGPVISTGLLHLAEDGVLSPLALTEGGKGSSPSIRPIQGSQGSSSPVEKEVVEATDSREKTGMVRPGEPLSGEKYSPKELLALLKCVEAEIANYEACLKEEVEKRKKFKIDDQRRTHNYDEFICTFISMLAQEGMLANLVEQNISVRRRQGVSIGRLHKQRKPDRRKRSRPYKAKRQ
Outline: as §1

[4] = molecular target: EIF3F (UniProt O00303)
Outline: as §1

[5] = molecular target: EIF3H (UniProt O15372)
Outline: as §1

[6] = molecular target: T3, FAM105A (UniProt Q9NUU6)
T3 sequence (whole entry): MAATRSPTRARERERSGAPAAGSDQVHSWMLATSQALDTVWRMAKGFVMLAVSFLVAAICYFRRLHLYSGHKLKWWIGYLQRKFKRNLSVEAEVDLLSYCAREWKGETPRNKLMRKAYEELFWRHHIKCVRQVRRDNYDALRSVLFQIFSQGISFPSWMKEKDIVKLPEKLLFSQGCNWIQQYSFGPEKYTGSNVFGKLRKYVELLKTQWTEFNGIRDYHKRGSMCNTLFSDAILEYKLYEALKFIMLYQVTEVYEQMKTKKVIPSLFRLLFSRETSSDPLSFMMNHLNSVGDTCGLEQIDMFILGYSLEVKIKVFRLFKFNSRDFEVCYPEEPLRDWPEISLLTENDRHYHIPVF
Outline: as §1

[7] = molecular target: OTUB1 (UniProt Q96FW1)
Outline: as §1

[8] = molecular target: T4, OTUD4 (UniProt Q01804)
T4 sequence (whole entry): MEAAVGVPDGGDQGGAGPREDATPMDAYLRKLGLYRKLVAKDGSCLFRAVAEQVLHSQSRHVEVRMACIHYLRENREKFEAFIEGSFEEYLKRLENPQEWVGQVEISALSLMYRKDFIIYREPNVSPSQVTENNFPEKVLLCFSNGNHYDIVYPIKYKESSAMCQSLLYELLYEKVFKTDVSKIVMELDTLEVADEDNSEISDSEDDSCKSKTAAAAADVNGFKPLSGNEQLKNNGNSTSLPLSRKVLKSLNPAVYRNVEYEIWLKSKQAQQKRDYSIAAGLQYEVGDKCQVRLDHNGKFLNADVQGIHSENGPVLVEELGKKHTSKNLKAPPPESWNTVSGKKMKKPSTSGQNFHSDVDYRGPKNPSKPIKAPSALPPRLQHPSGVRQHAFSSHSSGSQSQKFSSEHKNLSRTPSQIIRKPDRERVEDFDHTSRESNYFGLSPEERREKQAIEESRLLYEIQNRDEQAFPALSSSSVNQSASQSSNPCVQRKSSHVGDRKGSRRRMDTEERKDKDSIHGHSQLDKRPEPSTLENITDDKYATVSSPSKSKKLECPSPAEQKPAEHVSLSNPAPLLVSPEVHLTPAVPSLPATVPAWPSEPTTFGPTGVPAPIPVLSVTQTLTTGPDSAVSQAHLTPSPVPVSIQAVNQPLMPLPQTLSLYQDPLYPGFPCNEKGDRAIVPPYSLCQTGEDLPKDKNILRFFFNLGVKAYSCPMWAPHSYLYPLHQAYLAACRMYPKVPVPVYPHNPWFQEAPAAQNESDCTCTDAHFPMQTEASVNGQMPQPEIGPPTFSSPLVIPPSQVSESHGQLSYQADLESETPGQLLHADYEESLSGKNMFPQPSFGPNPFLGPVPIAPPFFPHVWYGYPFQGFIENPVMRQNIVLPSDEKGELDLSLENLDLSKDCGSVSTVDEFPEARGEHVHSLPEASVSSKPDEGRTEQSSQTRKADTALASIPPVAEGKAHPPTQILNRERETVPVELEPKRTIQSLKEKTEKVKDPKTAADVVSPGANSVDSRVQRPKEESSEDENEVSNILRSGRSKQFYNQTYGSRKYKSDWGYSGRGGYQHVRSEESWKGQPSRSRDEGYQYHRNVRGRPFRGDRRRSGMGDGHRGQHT
Outline: as §1

[9] = molecular target: T5, OTUD5 (UniProt Q96G74)
T5 sequence (whole entry): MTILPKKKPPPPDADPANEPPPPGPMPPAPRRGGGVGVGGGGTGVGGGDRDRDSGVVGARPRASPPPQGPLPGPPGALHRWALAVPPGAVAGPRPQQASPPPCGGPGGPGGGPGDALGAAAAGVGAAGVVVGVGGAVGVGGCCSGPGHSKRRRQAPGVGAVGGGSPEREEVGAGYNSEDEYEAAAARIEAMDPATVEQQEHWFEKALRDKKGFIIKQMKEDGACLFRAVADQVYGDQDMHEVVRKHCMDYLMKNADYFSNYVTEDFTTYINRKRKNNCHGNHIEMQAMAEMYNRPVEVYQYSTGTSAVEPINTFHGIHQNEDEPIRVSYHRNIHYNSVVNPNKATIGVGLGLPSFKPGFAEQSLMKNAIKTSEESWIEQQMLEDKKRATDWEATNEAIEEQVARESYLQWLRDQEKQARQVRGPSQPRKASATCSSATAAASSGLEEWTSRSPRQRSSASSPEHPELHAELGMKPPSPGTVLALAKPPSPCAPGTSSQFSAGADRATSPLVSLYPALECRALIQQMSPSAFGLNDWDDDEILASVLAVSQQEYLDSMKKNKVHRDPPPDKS
Outline: as §1

Measured: log2 ratio of Biotin-Ahx-Ub-VS probe labelling

Chain of EIF3H (O15372 whole entry): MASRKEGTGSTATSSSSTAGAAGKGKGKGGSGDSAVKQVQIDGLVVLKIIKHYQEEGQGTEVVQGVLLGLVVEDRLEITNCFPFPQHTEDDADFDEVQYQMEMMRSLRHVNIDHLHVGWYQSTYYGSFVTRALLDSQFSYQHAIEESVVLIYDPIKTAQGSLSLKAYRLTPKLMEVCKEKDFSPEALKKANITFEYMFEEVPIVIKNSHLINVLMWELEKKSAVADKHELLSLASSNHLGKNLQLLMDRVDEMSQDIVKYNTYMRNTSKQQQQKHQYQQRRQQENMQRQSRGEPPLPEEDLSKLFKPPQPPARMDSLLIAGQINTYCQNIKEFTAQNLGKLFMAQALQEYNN
Chain of ATXN3 (P54252 whole entry): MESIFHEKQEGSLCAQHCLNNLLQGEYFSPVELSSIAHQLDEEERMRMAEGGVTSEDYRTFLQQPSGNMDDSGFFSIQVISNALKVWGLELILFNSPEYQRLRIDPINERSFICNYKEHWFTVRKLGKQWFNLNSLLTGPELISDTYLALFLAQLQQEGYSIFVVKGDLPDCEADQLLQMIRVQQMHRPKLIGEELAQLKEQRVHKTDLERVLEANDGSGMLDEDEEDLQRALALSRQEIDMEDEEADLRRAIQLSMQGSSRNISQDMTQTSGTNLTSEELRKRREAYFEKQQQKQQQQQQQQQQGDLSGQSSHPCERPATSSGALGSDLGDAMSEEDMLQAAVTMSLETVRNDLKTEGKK
Chain of OTUB1 (Q96FW1 whole entry): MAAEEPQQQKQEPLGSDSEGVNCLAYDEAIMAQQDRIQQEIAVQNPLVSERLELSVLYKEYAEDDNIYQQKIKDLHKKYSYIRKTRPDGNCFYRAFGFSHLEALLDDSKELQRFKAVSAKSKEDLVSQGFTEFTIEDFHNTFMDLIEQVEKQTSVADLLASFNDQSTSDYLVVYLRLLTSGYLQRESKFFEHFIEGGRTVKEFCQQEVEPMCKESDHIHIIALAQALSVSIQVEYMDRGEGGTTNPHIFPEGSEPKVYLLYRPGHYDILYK
Chain of EIF3F (O00303 whole entry): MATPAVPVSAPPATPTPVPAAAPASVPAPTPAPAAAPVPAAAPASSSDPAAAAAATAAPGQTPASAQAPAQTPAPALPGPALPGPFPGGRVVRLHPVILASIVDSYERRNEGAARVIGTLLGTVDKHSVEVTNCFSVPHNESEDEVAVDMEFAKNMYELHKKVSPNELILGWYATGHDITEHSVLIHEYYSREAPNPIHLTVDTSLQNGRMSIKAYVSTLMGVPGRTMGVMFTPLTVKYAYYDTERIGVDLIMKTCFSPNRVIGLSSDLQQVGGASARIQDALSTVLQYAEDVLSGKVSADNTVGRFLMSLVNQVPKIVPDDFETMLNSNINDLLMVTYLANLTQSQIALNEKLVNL

NC(=O)C1CCCN(C(=O)CCl)C1 (centres undefined)
inactive: [1] 0.0966 | [2] -0.171 | [3] -0.437 | [4] -0.000958 | [5] 0.225 | [6] 0.217 | [7] -0.301 | [8] 0.0344 | [9] -0.159
